The results in this text go back to PubChem BioAssay AID686971 (National Center for Advancing Translational Sciences (NCATS), 2013).

Screen size: about 360,000 compounds; about 7,500 (2.1%) were called active. Where a call stands in place of a potency, no number is given. Inconclusive results (about 8%) are left out. This is one part of a sample in which actives are shown more often than they occur. Calls follow the shape of the dose curve; as a rule, active = well fitted cell-killing curve with a large enough effect; inconclusive = small, poorly fitted or top-dose-only effect, or effect the other way, or another doubt; inactive = no such curve, though single readings can be large or run the other way.
Potency is read from the fitted curve at half-maximal effect.

The nature of this assay: qHTS for induction of synthetic lethality in tumor cells producing 2HG: qHTS for the HT-1080-IDH1KD cell line. The settings on record: HT-1080 IDH1 knockdown viability, ATP luminescence, 48 h; series mostly up to 46.1 µM. In short, it runs like this: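 CellTiter-Glo luminescence after 48 h compound exposure at 37 degrees C of IDH1-knockdown HT-1080 cells in 5% FBS RPMI. %Activity scaled between DMSO wells and cell-free media wells, with curves fitted and assigned curve classes.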
Background: In qHTS, concentration-response curves come from the screen itself.
Regarding `Oc1c(Br)cccc1/C=N/Nc1c(F)c(F)c(F)c(F)c1F`, the Potency result was “inactive”. `CC1(C)CC(N2CCN(C(c3ccccc3)c3ccccc3)CC2)=CC(=[N+]2CCCCC2)C1`: the Potency was 2.59 µM (active). On the same count and under the same terms, next, `COc1ccc(Br)c(Cn2c(C)c(C(=O)NCc3cccs3)sc2=O)c1`: “inactive”; `CCOc1ccc(CCN2C(=O)C(=O)N([C@@H](CC(C)C)CN3CCC[C@H]3CN3C(=O)C(=O)NC[C@@H]3Cc3ccccc3)C[C@@H]2CC(C)C)cc1`: “inactive”. Same read-out and setting: for `CSc1ncnc2c1ncn2CCCNCC1CCCCC1` the value was “inactive”. The same measure, in the same setting: next, `Cc1noc(C)c1C(=O)N1CCC1(C)C(=O)NS(=O)(=O)c1ccc(C#N)cc1` (configuration not stated): “inactive”.

For `CCC(C(=O)Nc1c(C)cccc1C)n1c(-c2cc(C)cs2)nc2ccccc21` (configuration not stated), the Potency result was “inactive”. As for `COC(=O)c1cc(OC)ccc1-c1ccc(OC)cc1`, the activity, negative = toxicity is -0.423% [at 9.24 µM] (inactive).

For the molecule `Cc1ccn(CC(=O)NC2CCCN(Cc3ccccc3F)C2)n1` (configuration not stated), the Potency result was “inactive”. Same read-out and setting: for `COc1cc(NC(=O)c2[nH]cnc2C(N)=O)cc(C(=O)Nc2cccc(C(F)(F)F)c2)c1` the value was 20.6 µM (active); for `CC(C)C[C@H](NC(=O)Nc1cccc(C(F)(F)F)c1)C(=O)O`, “inactive”; for `COc1ccc(NC(=O)CN(C)C(=O)c2cc(C)oc2C)cc1`, “inactive”. Same read-out and setting: for `O=C1OCCC1=COCCCCOC=C1CCOC1=O` the value was “inactive”; for `COc1ccc(CCNC(=O)/C(C#N)=C2\N=C(NC(=O)c3cccs3)c3ccccc32)cc1`, “inactive”; for `COc1cc(NC(=O)c2cncc(-c3ccc(C#N)cc3)c2)cc(C(=O)Nc2cccc(C(F)(F)F)c2)c1`, “inactive”. Still for that read-out and setting: next, `CC1(C(=O)NS(=O)(=O)c2ccc(C#N)cc2)CCN1C(=O)c1ccc(C2CCCCC2)cc1` (configuration not stated): “inactive”. As to `O=S1(=O)CC(N2CCN(Cc3ccccc3F)CC2)CN1Cc1cn(Cc2ccccc2)nn1` (configuration not stated), the Potency entry was “inactive”. In the case of `CCOc1ccc(NC(=O)c2cc(C)nc3ccccc23)cc1`, the Potency result is “inactive”. Still for that read-out and setting: for `Cn1c(NC(=O)c2ccccc2)nc2ccccc21` the value was “inactive”. The same measure, in the same setting: next, `COc1ccc(-c2nnc(SC(=O)N3c4ccccc4Sc4ccccc43)o2)cc1`: 11.2 µM (active); `O=C(COC(=O)c1ccccc1C(=O)N1CCN(c2ccccc2)CC1)NCc1ccccc1`: “inactive”; `CC1(C(=O)NCc2ccc3c(c2)OCO3)CCN1C(=O)Cc1cccc2ccccc12` (configuration not stated): “inactive”. Same read-out and setting: next, `CC1(C(=O)Nc2ccc3c(c2)OCCO3)CN(S(C)(=O)=O)CC(=O)N1Cc1cccc(F)c1` (configuration not stated): “inactive”; `O=C(NNC(=O)c1ccc(Cl)nc1)c1ccc(Br)cc1`: “inactive”; `CCCOC(=O)c1[nH]c2c(c1C)C(=O)CC(c1cccs1)C2` (configuration not stated): 0.651 µM (active). With `CC(C)OC(=O)c1ccc(NCc2cc(O)ccc2O)cc1Cl`, the Potency was 23.1 µM (active). In the case of `CCC(=O)N1Cc2cc(C(=O)NCc3cccc(F)c3)nc(-c3cccc(C4=CCCC4)c3)c2[C@H]1CCO`, the Potency entry is “inactive”.
